In PubChem BioAssay (EPA / NIEHS):
The source made the active and inactive calls. Rule for the calls: active = hit-call score of the fitted dose curve at least 0.9, where 1 is the maximum; inactive = score below 0.9.

Tests used:
Details in all cases: mRNA level, 48 h; actives raise or lower the signal
[1] = read-out: Peroxisomal acyl-coenzyme A oxidase 1 (ACOX1) gene, ACOX1 (gene 51); test: LTEA_HepaRG_ACOX1: Life Technologies and Expression Analysis (LTEA) Assay for Peroxisomal acyl-coenzyme A oxidase 1 (ACOX1) gene using HepaRG (AID 2283467)
Outline: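 Differentiated human HepaRG cells were exposed in duplicate for 48 h in serum-free induction medium to eight half-log concentrations up to 100 uM in 0.5% DMSO. ACOX1 mRNA was then quantified by TaqMan qRT-PCR, normalized to ACTB, GAPDH and POLR2A.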

[2] = read-out: Alkaline Phosphatase, Placental (ALPP) gene, ALPP (gene 250); test: LTEA_HepaRG_ALPP: Life Technologies and Expression Analysis (LTEA) Assay for Alkaline Phosphatase, Placental (ALPP) gene using HepaRG (AID 2283468)
Outline: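 qRT-PCR readout of ALPP mRNA (Fluidigm TaqMan), normalized to ACTB/GAPDH/POLR2A, after 48 h chemical exposure of HepaRG cells; 8-point half-log series, top 100 uM, 0.5% DMSO vehicle. Bidirectional curve fit versus DMSO baseline.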

[3] = read-out: Bcl-2 (BAD) gene, BAD (gene 572); test: LTEA_HepaRG_BAD: Life Technologies and Expression Analysis (LTEA) Assay for Bcl-2 (BAD) gene using HepaRG (AID 2283469)
Outline: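 Differentiated human HepaRG cells in serum-free induction medium were exposed in duplicate for 48 h to eight concentrations (top 100 uM, half-log steps, 0.5% DMSO). BAD mRNA was quantified by qRT-PCR normalised to ACTB, GAPDH and POLR2A, with bidirectional fitting versus DMSO.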

[4] = read-out: Bcl-2 (BAX) gene, BAX (gene 581); test: LTEA_HepaRG_BAX: Life Technologies and Expression Analysis (LTEA) Assay for Bcl-2 (BAX) gene using HepaRG (AID 2283470)
Outline: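 HepaRG (human liver), 48 h exposure, duplicate wells. 8-pt curve, half-log from 100 uM, 0.5% DMSO. BAX transcript by TaqMan qRT-PCR; ACTB/GAPDH/POLR2A normalization; gain or loss vs DMSO baseline.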

[5] = read-out: adenosine kinase (ADK) gene, ADK (gene 132); test: LTEA_HepaRG_ADK: Life Technologies and Expression Analysis (LTEA) Assay for adenosine kinase (ADK) gene using HepaRG (AID 2283471)
Outline: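 HepaRG (human liver), 48 h chemical exposure, 8-pt half-log series, top 100 uM, 0.5% DMSO vehicle. Readout: ADK mRNA by qRT-PCR vs housekeeping genes; bidirectional curve fit relative to DMSO baseline.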

[6] = read-out: Apolipoprotein A-V (APOA5) gene, APOA5 (gene 116519); test: LTEA_HepaRG_APOA5: Life Technologies and Expression Analysis (LTEA) Assay for Apolipoprotein A-V (APOA5) gene using HepaRG (AID 2283474)
Outline: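 HepaRG, 48 h chemical exposure in serum-free induction medium, 8-pt half-log series (top 100 uM), 0.5% DMSO vehicle, duplicates. Readout: APOA5 mRNA by qRT-PCR, housekeeping-normalized; bidirectional fit vs DMSO baseline.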

[7] = read-out: Apoptosis regulator Bcl-2 (Homo sapiens) (UniProt P10415); test: LTEA_HepaRG_BCL2: Life Technologies and Expression Analysis (LTEA) Assay for Bcl-2 gene using HepaRG (AID 2283475)
Outline: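 HepaRG, plated 48 h then switched to serum-free induction medium; dosed 48 h, 8 conc. (max 100 uM, half-log steps), duplicate, 0.5% DMSO. Lysis in RLT, RNA isolated, TaqMan qRT-PCR for BCL2; ACTB/GAPDH/POLR2A normalisation; bidirectional fit vs DMSO.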

Caspase-3 (Homo sapiens) = Caspase-3 (Homo sapiens) (UniProt P42574); test: LTEA_HepaRG_CASP3: Life Technologies and Expression Analysis (LTEA) Assay for cysteine-aspartic acid protease (CASP3) using HepaRG (AID 2283477)
Outline: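 HepaRG, 48 h exposure, 8 conc. (top 100 uM, half-log steps, duplicate), 0.5% DMSO vehicle; qRT-PCR of CASP3 transcript, housekeeping-normalised (ACTB/GAPDH/POLR2A); bidirectional curve fit vs DMSO baseline.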

[8] = read-out: Cytochrome P450 (CYP24A1), CYP24A1 (gene 1591); test: LTEA_HepaRG_CYP24A1: Life Technologies and Expression Analysis (LTEA) Assay for Cytochrome P450 (CYP24A1) using HepaRG (AID 2283478)
Outline: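 qRT-PCR read-out: CYP24A1 transcript levels normalized to three housekeeping genes, bidirectional curve fits against 0.5% DMSO baseline. Human HepaRG cells treated 48 h with chemicals at eight concentrations from 100 uM in half-log steps.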

[9] = read-out: Cytochrome P450 (CYP1A2), CYP1A2 (gene 1544); test: LTEA_HepaRG_CYP1A2: Life Technologies and Expression Analysis (LTEA) Assay for Cytochrome P450 (CYP1A2) using HepaRG (AID 2283479)
Outline: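 HepaRG, 48 h exposure, top 100 uM, half-log 8-pt, 0.5% DMSO vehicle, duplicates. Readout: TaqMan qRT-PCR of CYP1A2 mRNA, housekeeping-normalized (ACTB/GAPDH/POLR2A). Gain/loss fit relative to DMSO baseline.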

[10] = read-out: cysteine-aspartic acid protease (CASP8), CASP8 (gene 841); test: LTEA_HepaRG_CASP8: Life Technologies and Expression Analysis (LTEA) Assay for cysteine-aspartic acid protease (CASP8) using HepaRG (AID 2283480)
Outline: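 Differentiated human HepaRG cells, plated 48 h then switched to serum-free induction medium, were exposed in duplicate for 48 h to 8 half-log concentrations up to 100 uM in 0.5% DMSO. CASP8 mRNA was quantified by qRT-PCR, normalized to ACTB/GAPDH/POLR2A.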

[11] = read-out: Cytochrome P450 (CYP2B6), CYP2B6 (gene 1555); test: LTEA_HepaRG_CYP2B6: Life Technologies and Expression Analysis (LTEA) Assay for Cytochrome P450 (CYP2B6) using HepaRG (AID 2283481)
Outline: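 Read-out is CYP2B6 mRNA by TaqMan qRT-PCR, normalized to three housekeeping genes and fitted bidirectionally against 0.5% DMSO baseline. Human HepaRG cells received test chemicals for 48 h, top concentration 100 uM, half-log dilutions.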

[12] = read-out: Cytochrome P450 2C19 (Homo sapiens) (UniProt P33261); test: LTEA_HepaRG_CYP2C19: Life Technologies and Expression Analysis (LTEA) Assay for CYP2C19 using HepaRG (AID 2283482)
Outline: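 HepaRG, 48 h chemical exposure, 8-pt half-log series from 100 uM in 0.5% DMSO, duplicates. Readout: CYP2C19 mRNA by TaqMan qRT-PCR, housekeeping-normalized. Bidirectional fit vs DMSO baseline; phenobarbital 1mM as induction control.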

CYP2C8 (gene 1558) = test: LTEA_HepaRG_CYP2C8: Life Technologies and Expression Analysis (LTEA) Assay for CYP2C8 using HepaRG (AID 2283483)
Outline: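 Differentiated human HepaRG cells were exposed for 48 h in serum-free induction medium to eight half-log concentrations up to 100 uM in 0.5% DMSO, in duplicate. CYP2C8 mRNA was measured by TaqMan qRT-PCR, normalized to ACTB, GAPDH and POLR2A, and fitted bidirectionally against DMSO.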

CYP2C9 (gene 1559) = test: LTEA_HepaRG_CYP2C9: Life Technologies and Expression Analysis (LTEA) Assay for CYP2C9 using HepaRG (AID 2283484)
Outline: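 Differentiated human HepaRG cells were exposed 48 h in serum-free induction medium to eight half-log concentrations up to 100 uM in 0.5% DMSO. CYP2C9 mRNA was measured by qRT-PCR, normalized to ACTB, GAPDH and POLR2A, and fitted bidirectionally against DMSO.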

CYP2E1 (gene 1571) = test: LTEA_HepaRG_CYP2E1: Life Technologies and Expression Analysis (LTEA) Assay for CYP2E1 using HepaRG (AID 2283485)
Outline: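 Human liver line HepaRG, plated 48 h, then serum-free induction medium + chemical x 48 h; 8-pt CRC from 100 uM, half-log, 0.5% DMSO, n=2. Readout: CYP2E1 mRNA qRT-PCR vs ACTB/GAPDH/POLR2A; bidirectional fit vs DMSO.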

CYP4A11 (gene 1579) = test: LTEA_HepaRG_CYP4A11: Life Technologies and Expression Analysis (LTEA) Assay for CYP4A11 using HepaRG (AID 2283486)
Outline: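 CYP4A11 transcript levels were quantified by TaqMan qRT-PCR after HepaRG human liver cells were treated for 48 hours with test chemicals (top 100 uM, half-log dilutions, 0.5% DMSO). Gain or loss of signal was fitted relative to DMSO.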

BCL2L11 (gene 10018) = test: LTEA_HepaRG_BCL2L11: Life Technologies and Expression Analysis (LTEA) Assay for Bcl-2 (BCL2L11) gene using HepaRG (AID 2283473)
Outline: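 HepaRG, 48 h exposure, 8-pt half-log series from 100 uM in 0.5% DMSO, duplicates; qRT-PCR (Fluidigm TaqMan) for BCL2L11, housekeeping-normalized; bidirectional curve fit relative to DMSO baseline.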

[13] = read-out: Bcl-2 (BID) gene, BID (gene 637); test: LTEA_HepaRG_BID: Life Technologies and Expression Analysis (LTEA) Assay for Bcl-2 (BID) gene using HepaRG (AID 2283476)
Outline: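 Transcript levels of BID, measured by qRT-PCR and normalized to three housekeeping genes, were fitted bidirectionally against DMSO controls. Cells were HepaRG, dosed 48 h at up to 100 uM.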

Measured: AC50

Apoptosis regulator Bcl-2 (Homo sapiens), sequence (P10415 whole entry, looked up): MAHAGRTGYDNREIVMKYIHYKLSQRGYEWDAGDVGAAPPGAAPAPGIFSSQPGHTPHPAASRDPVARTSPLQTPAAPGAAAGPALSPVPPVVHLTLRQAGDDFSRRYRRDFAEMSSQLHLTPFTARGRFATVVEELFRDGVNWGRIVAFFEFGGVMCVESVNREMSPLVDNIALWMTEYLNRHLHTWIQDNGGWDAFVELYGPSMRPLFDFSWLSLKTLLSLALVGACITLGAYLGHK
Cytochrome P450 2C19 (Homo sapiens), sequence (P33261 whole entry, looked up): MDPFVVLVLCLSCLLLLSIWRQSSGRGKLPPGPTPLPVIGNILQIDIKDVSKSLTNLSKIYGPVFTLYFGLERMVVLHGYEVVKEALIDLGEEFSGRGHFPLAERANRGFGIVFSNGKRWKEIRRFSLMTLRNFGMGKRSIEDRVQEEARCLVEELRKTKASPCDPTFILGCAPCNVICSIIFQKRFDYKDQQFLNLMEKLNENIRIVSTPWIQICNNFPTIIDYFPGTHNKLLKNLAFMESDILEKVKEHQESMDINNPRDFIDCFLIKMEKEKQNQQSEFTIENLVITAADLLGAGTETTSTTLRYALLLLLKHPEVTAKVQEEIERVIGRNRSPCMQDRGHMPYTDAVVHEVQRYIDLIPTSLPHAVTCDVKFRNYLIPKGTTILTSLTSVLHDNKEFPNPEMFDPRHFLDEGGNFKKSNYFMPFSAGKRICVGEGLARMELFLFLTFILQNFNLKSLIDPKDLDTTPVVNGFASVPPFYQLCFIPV
Caspase-3 (Homo sapiens), sequence (P42574 whole entry, looked up): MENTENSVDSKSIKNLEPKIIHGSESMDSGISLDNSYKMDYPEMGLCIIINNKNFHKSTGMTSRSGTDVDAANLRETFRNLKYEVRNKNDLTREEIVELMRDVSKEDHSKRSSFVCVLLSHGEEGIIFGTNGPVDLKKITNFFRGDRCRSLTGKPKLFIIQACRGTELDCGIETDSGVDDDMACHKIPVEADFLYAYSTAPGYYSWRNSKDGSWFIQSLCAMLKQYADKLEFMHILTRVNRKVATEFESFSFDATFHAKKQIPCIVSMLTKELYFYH

COc1ccc(O)c(C(C)(C)C)c1
not listed: BCL2L11 (gene 10018) | [13]
inactive: all other assays above

N#Cc1ccc(N(CC(N)=O)CC(F)(F)F)cc1C(F)(F)F
active: [11] 0.159 µM | [12] 19.3 µM | CYP2E1 (gene 1571) 0.537 µM
not listed: [10] | BCL2L11 (gene 10018) | [13]
inactive: all other assays above

CCCCCCCCCC[N+](C)(C)CCCCCCCCCC
active: [1] 76.4 µM | [2] 90.5 µM | [4] 60.3 µM | [5] 79.1 µM | Caspase-3 (Homo sapiens) 75.9 µM | CYP2C9 (gene 1559) 60 µM | CYP4A11 (gene 1579) 26.3 µM
not listed: [10] | [13]
inactive: all other assays above

C=CC(N)=O
not listed: [12] | BCL2L11 (gene 10018) | [13]
inactive: all other assays above

Oc1ccc(Cl)cc1Cl
active: [13] 12.2 µM
not listed: [5] | BCL2L11 (gene 10018)
inactive: all other assays above
